# Sampled rows, rich in hits. Any-hit rate of the full collection: about 18%.
# HepG2 viability: qHTS for Inhibitors of TGF-b: Cytotox Counterscreen. HepG2 CAGA-GFP viability, ATP luminescence, 18 h. Potency, µM (series often up to 46.1 µM), for inactives: top-dose activity change, negative = cytotoxicity, hits mostly cytotoxic. 0.76% of 410,000 active; further: potency means the concentration at half of the fitted maximal effect
#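 HepG2 CAGA-GFP cells (1000/well, DMEM with 1% FBS) received compound, then TGF-beta at 500 pg/mL final, and were incubated 18 hours at 37 degrees C. Viability was read by CellTiter-Glo luminescence. Media-only wells were set as complete cell-killing and DMSO as no toxicity.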
# TGFb SMAD3 inh: qHTS for Inhibitors of TGF-b; HepG2 CAGA-GFP TGF-b/SMAD3 reporter, GFP fluorescence, 18 h; TGF-beta stimulated, 500 pg/mL final; AID 588855, 2011; 1.2% of 410,000 active; Potency, µM (doses to about 46.1 µM), for inactives: at the highest dose activity, negative = inhibition, usual class: inhibitors; further: potency means the concentration at half of the fitted maximal effect; on the % scale 0 is the no-effect control and ±100 the full control effect; nearly all actives have a fitted effect of over 65% in size
#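 Smad-responsive CAGA-GFP expression was quantified in HEPG2 cells exposed to compounds and 500 pg/mL final TGF-beta for 18 h at 37 degrees C; unstimulated wells defined full inhibition.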
# TDP1 inh: qHTS Assay for Inhibitors of Tyrosyl-DNA Phosphodiesterase (TDP1); Tyrosyl-DNA phosphodiesterase 1 (Homo sapiens), Q9NUW8; recombinant TDP1, AlphaScreen DNA substrate cleavage; Potency, µM (series often up to 130 µM), for the others: top-dose activity change, negative = inhibition, usual class: inhibitors; 0.28% of 350,000 active; AID 485290, 2010; further: potency means the concentration at half of the fitted maximal effect; on the % scale 0 is the no-effect control and ±100 the full control effect; nearly all actives have a fitted effect of over 40% in size
# Target sequence (Q9NUW8 whole entry, looked up): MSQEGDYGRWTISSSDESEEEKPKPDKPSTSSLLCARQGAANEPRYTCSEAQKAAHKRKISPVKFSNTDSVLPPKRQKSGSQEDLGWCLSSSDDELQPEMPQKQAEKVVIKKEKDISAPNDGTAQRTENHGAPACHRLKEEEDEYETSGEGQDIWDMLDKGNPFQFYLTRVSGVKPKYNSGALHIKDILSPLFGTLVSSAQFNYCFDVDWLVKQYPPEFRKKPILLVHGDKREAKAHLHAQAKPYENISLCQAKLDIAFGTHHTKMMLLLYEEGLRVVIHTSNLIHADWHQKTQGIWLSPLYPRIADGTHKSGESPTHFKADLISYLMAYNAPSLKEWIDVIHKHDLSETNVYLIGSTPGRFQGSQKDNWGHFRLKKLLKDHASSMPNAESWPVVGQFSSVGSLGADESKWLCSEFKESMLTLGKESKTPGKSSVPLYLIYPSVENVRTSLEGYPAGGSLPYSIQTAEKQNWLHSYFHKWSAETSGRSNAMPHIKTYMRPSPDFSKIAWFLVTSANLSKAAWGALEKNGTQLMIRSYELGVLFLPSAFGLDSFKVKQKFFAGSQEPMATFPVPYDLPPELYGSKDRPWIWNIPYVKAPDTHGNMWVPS
#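 Recombinant E. coli-expressed Tdp1 (1 nM) preincubated with compound 15 min at RT, then 5'-biotin/3'-phosphotyrosine-FITC DNA substrate (15 nM) added for 5 min. AlphaScreen beads (10 ug/ml) added, 10 min RT; tyrosine-FITC cleavage read as signal loss.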
# TDP1 cell noCPT: qHTS for Inhibitors of human tyrosyl-DNA phosphodiesterase 1 (TDP1): qHTS in cells in absence of CPT; DT40 Tdp1-/- hTDP1 cells, no CPT, ATP luminescence, 48 h; Potency, µM (titrated, usually from 46.2 µM), inactives show at the highest dose activity change, negative = growth inhibition, actives largely listed as inhibitors; 15% of 420,000 active; AID 686978, 2013; further: potency means the concentration at half of the fitted maximal effect; on the % scale 0 is the no-effect control and ±100 the full control effect; nearly all actives have a fitted effect of over 55% in size
#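 Growth of hTDP1-complemented DT40 Tdp1-knockout cells is measured by ATP luminescence after at least 48 hr compound exposure at 37 °C, with DMSO substituting for the 20 nM CPT used in the parallel screen.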
# TDP1 cell CPT: qHTS for Inhibitors of human tyrosyl-DNA phosphodiesterase 1 (TDP1): qHTS in cells in presence of CPT; AID 686979, 2013; Potency, µM (top dose mostly 46.2 µM), without a hit: at the highest dose activity change, negative = growth inhibition, most hits filed as inhibitors; chicken DT40 Tdp1-/-;hTDP1 cells + 20 nM CPT, ATP luminescence, 48 h; 12% of 420,000 active; further: potency means the concentration at half of the fitted maximal effect; on the % scale 0 is the no-effect control and ±100 the full control effect; nearly all actives have a fitted effect of over 55% in size
#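 Chicken DT40 Tdp1-/- cells stably complemented with human TDP1 were seeded at 400 cells/well in medium containing 20 nM camptothecin, exposed to pin-transferred compounds, and grown at 37 °C for at least 48 hr. Viability was read as ATP luminescence.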
# IL1B secr inh: qHTS for Inhibitors of Inflammasome Signaling: IL-1-beta AlphaLISA Primary Screen. activity change, % at 57.5 µM. THP-1 LPS/ATP IL-1B secretion, AlphaLISA, 16 h; active compounds read low. 4.7% of 360,000 active; in the data active means activity change below about -50%; inconclusive means mostly about -30% to -49%; further: on the % scale 0 is the no-effect control and ±100 the full control effect
#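 THP-1 cells pretreated 1 hr with compounds (up to 57.5 uM final), then stimulated with LPS (250 ng/mL final) plus ATP (1.25 mM final); secreted IL-1B measured by AlphaLISA after 16 hr, decreased signal indicating inhibition.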
# * = called active by the depositor; ? = inconclusive; . = no result shown; ! = a repeat was not active; [ ] = another dose, or the depositor's remark. Unless noted, the call rests on the fitted dose curve; in most records, active means well fitted curve in the direction sought with a large enough effect; inconclusive means small, poorly fitted or top-dose-only effect, or another doubt; inactive means no such curve, though single readings can be large; an effect the other way counts as inactive or inconclusive.
SMILES,HepG2 viability,TGFb SMAD3 inh,TDP1 inh,TDP1 cell noCPT,TDP1 cell CPT,IL1B secr inh
Cc1c(Nc2ncccc2C(=O)O)cccc1C(F)(F)F,2%,3%,-6%[56.1 µM],4µM*!,?,22
O=C(CSCc1cccc(Br)c1)N=Nc1c(O)[nH]c2ccccc12,-37%,-4%,10%,-26%,-10%,13
CC1(C)OC(C(O)(c2cc(F)c(F)c(F)c2)c2cc(F)c(F)c(F)c2)C(C(O)(c2cc(F)c(F)c(F)c2)c2cc(F)c(F)c(F)c2)O1 (stereo not given),.,.,7%[21 µM],.,.,.
Cc1c(Cl)cccc1NC(=O)COC(=O)c1ccc(CN2CCCC2=O)cc1,-9%,-11%,1%,12%,-6%,6
CC(C)[C@H](NC(=O)c1ccccc1)C(=O)OCc1nnc(-c2ccccc2)o1,-4%,17%,3%,23µM*,?,34
O=C(CN1CCC(n2nnc3cc(F)ccc32)CC1)Nc1ccccc1N1CCOCC1,-25%,-10%,7%,18µM*,16µM*,-19
CCC1CCc2c(sc3nc(SCC(=O)NCc4ccco4)n(-c4ccccc4)c(=O)c23)C1 (stereo not given),1%,12%,1%,?,29µM*,33
Brc1ccccc1OCCOc1cccc2cccnc12,0%,-26%,0%,-6%,-1%,-14
Cc1ccccc1-c1cc(-n2ccnc2)ncn1,.,.,25µM*,-20%,0%,.
CCCc1nn(-c2cc(Cl)ccc2OC)c2c1C(=O)CCC2,-8%,-6%,4%,?,?,-6
COC(=O)CC1C(=O)NCCN1C(=O)CSc1nc2ccccc2s1 (stereo not given),11%,11%,8%,-20%,8%,42
Cc1c(Cl)cccc1NC(CC(=O)c1ccccc1)C(=O)O (stereo not given),1%,-15%,2%,?,15µM*,-3
O=C(c1ccccc1)c1ccc(NCCCn2ccnc2)c([N+](=O)[O-])c1,-33%,-3%,.,?,-29%,-74*
COCCNc1ncnc2c1ncn2[C@H]1CN(Cc2ccc(F)cc2)C[C@@H](CO)O1,-2%,6%,.,-17%,-18%,20
CCOc1cc(S(=O)(=O)NCCc2ccc(OC)c(OC)c2)c(OCC)cc1-n1cnnn1,8%,19%,-3%,5%,6%,-13
Cc1ccc(NC(=O)c2ccco2)c(NC(=O)c2ccc(Cl)cc2)c1,-22%,-8%,.,-11%,10%,0
Cc1ccc2c(c1)C(c1ccccc1)N(C(=O)c1ccccc1[N+](=O)[O-])CC(=O)N2 (stereo not given),-9%,1%,.,9.2µM*,12µM*,20
COc1nc(N2CCCCCC2)nc(N2CCCCCC2)n1,-14%,-26%,-2%,?,?,26
COc1ccc(-c2cc(C(=O)NN3CCOCC3)c3ccccc3n2)cc1OC,-31%,-15%,1%,?,?,-21
Cn1c(=O)n(C)c2cc(N3CCOCC3)c(NS(=O)(=O)c3cccc(C#N)c3)cc21,8%,-1%,14%,?,18µM*,.
O=C(CCNC(=O)c1ccc(Br)cc1)Nc1cccc(S(=O)(=O)N2CCCCCC2)c1,6%,?,2%,?,13µM*,-18

# Assay outcomes (PubChem)
